Screens deposited in PubChem BioAssay by The Scripps Research Institute Molecular Screening Center.
Compounds with a hit are over-represented: about 2.3% of the library has one in this group of screens.
M1 ag: human M1 muscarinic receptor agonists, primary screen, Fluo-8 calcium fluorescence, CHO-K1 cells, HTS | Muscarinic acetylcholine receptor M1 (Homo sapiens), P11229 | CHO-K1 hM1, agonist mode; 0% DMSO, 100% acetylcholine EC100 | activation, % at 3 µM | hit rate 0.33% among 360,000;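 active = activation above the run's mean compound activation plus 3 SD, cut at about 16% in these data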;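 note: peak over basal fluorescence ratio within a 140 s kinetic read after compound addition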
Target sequence (P11229 whole entry, looked up): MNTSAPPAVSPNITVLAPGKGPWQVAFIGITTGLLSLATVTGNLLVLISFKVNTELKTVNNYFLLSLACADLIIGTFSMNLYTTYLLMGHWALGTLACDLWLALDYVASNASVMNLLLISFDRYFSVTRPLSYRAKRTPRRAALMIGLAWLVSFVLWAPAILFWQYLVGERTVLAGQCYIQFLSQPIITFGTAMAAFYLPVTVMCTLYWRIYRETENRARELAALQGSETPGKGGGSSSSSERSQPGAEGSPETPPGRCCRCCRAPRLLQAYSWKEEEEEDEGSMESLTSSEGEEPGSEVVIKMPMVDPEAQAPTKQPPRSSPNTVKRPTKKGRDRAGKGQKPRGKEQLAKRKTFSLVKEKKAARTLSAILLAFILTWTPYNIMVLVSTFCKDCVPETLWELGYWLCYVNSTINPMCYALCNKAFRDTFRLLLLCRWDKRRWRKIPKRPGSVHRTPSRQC
CHRM1 antagonist: human M1 muscarinic receptor antagonists, primary screen, CHO-K1 cells, Fluo-8 calcium fluorescence, 1536-well. Muscarinic acetylcholine receptor M1 (Homo sapiens), P11229. CHO-K1 hM1, ACh EC80 antagonist. inhibition, % at 3 µM. hit rate 1.3% among 360,000. AID 588852, 2011;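 active = percent inhibition above its own plate's cutoff, namely the mean of that plate's compound wells plus 3 SD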;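 note: peak over basal fluorescence ratio during 140 s after agonist addition; 0% = ACh EC80 plus DMSO and 100% = DMSO alone without agonist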
M1 ag parental: counter-screen for M1 agonists: effect in parental CHO-K1 cells; Fluo-8 calcium fluorescence; scaled to maximal ATP response, vehicle zero; activation, % at 3 µM; hit rate 0.48% among 360,000; AID 602248, 2012; in the data active = activation above about 15%;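 note: untransfected CHO-K1 host cells lacking M1 receptor as counterscreen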
CHO-K1 Ca antag: nonselective inhibitor or artifact in parental CHO-K1 cells; AID 602250; inhibition, % at 3 µM; hit rate 0.6% among 360,000; ATP-induced calcium, Fluo-8 fluorescence;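 active = inhibition above a per-plate cutoff, the plate's mean sample inhibition plus 3 SD, cut at about 24% in these data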;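 note: 0% = DMSO plus EC80 ATP and 100% = DMSO alone without ATP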
CHO-K1 Ca PAM: nonselective calcium activators in parental CHO-K1 cells, primary screen, counter-screen for M1 PAM project, cell-based, Fluo-8 calcium fluorescence, full deck, 1536-well; AID 602247, 2012; activation, % at 3 µM; hit rate 0.02% among 360,000; ATP EC20; 0% at ATP EC20, 100% at ATP max;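 active = activation above the run cutoff, the mean activation of all test compounds plus 3 SD, cut at about 40% in these data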;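 note: peak over basal fluorescence ratio in a 140 s read after ATP addition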
CHRM1 PAM: human M1 muscarinic receptor positive allosteric modulators, primary screen, CHO-K1 cells, Fluo-8 calcium fluorescence, 1536-well | Muscarinic acetylcholine receptor M1 (Homo sapiens), P11229 | CHO-K1 hM1, ACh EC20; 0% = ACh EC20, 100% = maximal ACh | activation, % at 3 µM | hit rate 0.088% among 360,000 | AID 588819, 2011; in the data active = activation above about 19%, passing the limit was not always enough
Active calls of the source: *; · = no result shown.

SMILES	M1 ag	CHRM1 antagonist	M1 ag parental	CHO-K1 Ca antag	CHO-K1 Ca PAM	CHRM1 PAM
O=C(C[n+]1ccccc1)c1ccc(NC(=O)c2ccccc2)cc1	-9	2	0	-17	23	2
O=C(CNC(=O)c1ccccc1F)N/N=C/c1cn[nH]c1-c1ccccc1	-10	41*	2	0	16	-30
CC(=O)Nc1ccc(S(=O)(=O)N2CCN=C2SCc2ccc([N+](=O)[O-])cc2)cc1	6	7	17*	14	-24	-4
O=[N+]([O-])c1ccc(-n2nncc2-c2ccc(Cl)cc2)cc1	-7	-1	0	-20	4	6
OC(c1ccccc1)C(NCCNCc1ccccc1)c1ccccc1 (centres undefined)	-9	38*	1	-3	4	-24
CCOC(=O)N1CCN(C(=S)Nc2cccc(C)c2)CC1	19*	-2	0	-2	12	-1
CN(CC(=O)N1CCOCC1)S(=O)(=O)c1ccc2ccccc2c1	-2	-7	0	-1	7	6
CC(C)OC(=O)NCCOC(=O)Nc1cccc(Cl)c1	4	26	10	29*	2	-9
O=C(CCNS(=O)(=O)c1ccc(Br)cc1)NCc1ccco1	-2	-4	1	0	-1	9
COc1ccc(OC)c(NC(=O)NCCc2cccc(Cl)c2)c1	-1	9	1	-15	-2	-3
COCc1cc(C)nc2sc3c(=O)n(Cc4ccco4)nnc3c12	-1	-12	0	26*	-2	13
OCCC#Cc1ccc(CN2CCN(C3CCCCC3)C(CCO)C2)cc1 (centres undefined)	-11	5	0	-6	14	-8
CC1(C)Oc2ccc3ccc(=O)oc3c2[C@@H](O)[C@H]1O	-3	-14	-1	10	-13	7
CCCCN(C)CCCNC(=O)c1cccc(N2CCCC2=O)c1	-6	6	0	12	0	0
COc1ccc(C(=O)NCCc2nnc3ccc(SCC(=O)Nc4ccccc4F)nn23)cc1	-1	11	0	1	-19	6
CCCCN(C(=O)COC(=O)C1(c2ccccc2)CC1)c1c(N)n(CCC)c(=O)[nH]c1=O	-2	-10	0	2	18	5
Cc1[nH]nc2c1/C(=N\O)CC(C)(C)C2	-4	-13	1	-13	21	6
O=C(COC(=O)/C=C/c1cccc(C(F)(F)F)c1)NCCN1C(=O)CSC1=O	0	-4	1	6	-14	15
c1ccc(Nc2ccc3c4c(cccc24)CC3)cc1	43*	52*	40*	40*	8	-10
CCCCC(CC)C(=O)Nc1cc(C(=O)NCCC)ccc1N1CCC2(CC1)CC(c1cccc(Br)c1)=NO2 (centres undefined)	-4	-14	1	-20	11	14
CCN(CC)CCNC(=O)c1ccc(NC(=O)c2cccc(S(=O)(=O)N3CCc4ccccc43)c2)cc1	-7	100*	5	8	5	-26
COc1ccc(C(=O)N/N=C/c2sc3ccccc3c2O)cc1	6	-3	9	-2	14	-3
CCN(CC)CCNC(=O)c1ccc(NC(=O)c2ccc(S(=O)(=O)N3CCCC3)cc2)cc1	-8	5	1	-29	17	-1
COc1ccc(CN2C(=O)CS/C2=N/N=C/c2cccs2)cc1	2	36	10	25*	-12	-12
O=C(CN1CCC(O)CC1)N1c2ccccc2C=Cc2ccccc21	-10	47*	1	-8	13	-24
SMILES	M1 ag	CHRM1 antagonist	M1 ag parental	CHO-K1 Ca antag	CHO-K1 Ca PAM	CHRM1 PAM
CN(Cc1ccsc1)C(=O)CCc1nnc(CCCc2ccccc2)o1	-3	-9	1	-11	17	7
COc1ccc(NC(=S)N(CCCN2CCCCC2)Cc2cccs2)cc1	-9	59*	0	4	-4	-22
Cc1ccc(/C=C/C(=O)NCCCn2ccnc2)cc1	-12	10	18*	16	8	-3
O=S(=O)(c1ccc(N2CCCCCC2)nc1)N1CCCC1	-13	70*	1	4	13	-33
COc1ccc(C(CNC(=O)Cc2c(F)cccc2Cl)N2CCCCC2)cc1 (centres undefined)	-7	68*	4	-10	8	-26
CCN(CC)CCOc1ccccc1C(C)=O	-14	40*	0	14	-11	-34
CCN(CC)CCCOC(=O)C(c1ccccc1)c1ccccc1	-14	101*	1	5	-1	-34
CCc1nc2ccc(C(=O)N3CCCC(C(N)=O)C3)cn2c1N(C)Cc1ccc(OC)cc1 (centres undefined)	-10	39*	0	3	2	-24
CC1CCCCN1CCCNC(=O)C1CCN(c2nc3ccccc3o2)CC1 (centres undefined)	-10	78*	0	-4	15	-28
COC(=O)c1ccc(/C=N/NC(=O)c2ccc3nc[nH]c3c2)cc1	0	15	3	-5	-2	-6
CSc1ccc(/C=C2\CCn3c2nc2cc(C(=O)O)ccc2c3=O)cc1	-2	-13	2	-14	1	8
Cc1ccc2nc(CCl)[n+]([O-])c(-c3ccccc3)c2c1	-6	-17	5	-7	23	11
COc1ccc(-c2[nH]ncc2CN2CCCC(C(=O)c3cccc(OC)c3)C2)cc1 (centres undefined)	-13	11	1	-10	-4	-18
OCCCCNCc1ccc(OCc2ccc(Cl)cc2Cl)cc1	-7	35*	11	-27	14	-27
Cn1c(=O)c2[nH]c(COc3ccc(C(C)(C)C)cc3)nc2n(C)c1=O	4	39*	14	-5	0	-14
OC1(C#CCCN2CCCCC2)c2ccccc2-c2ccccc21	-8	99*	5	-6	-2	-27
COc1ccc(NC(=O)COc2cccnc2[N+](=O)[O-])cc1OC	-6	-7	2	-29	18	7
